In PubChem BioAssay AID504371 (National Center for Advancing Translational Sciences (NCATS), 2011) one finds Potency data, which are given here for three compounds.

Inconclusive results are not listed. The source made the active and inactive calls. Calls follow the shape of the dose curve; as a rule, active = well fitted curve in the direction sought with a large enough effect; inconclusive = small, poorly fitted or top-dose-only effect, or another doubt; inactive = no such curve, though single readings can be large or run the other way.

The test in a line: qHTS Assay for Compounds Blocking the Interaction Between CBF-beta and RUNX1 for the Treatment of Acute Myeloid Leukemia: ME-1 cellular proliferation, SAR for Probe. Particulars: ME-1 cell proliferation, ATP luminescence, 48 h. From the text:
NIH Chemical Genomics Center [NCGC] NIH Molecular Libraries Probe Production centers Network [MLPCN] MLPCN Grant: X01MH083259-01 Assay Submitter (PI): Paul Liu NCGC Assay Overview: Core Binding Factor (CBF) abnormalities are associated with 20-25% of all acute myeloid leukemias (AML), of which 5-10% are further sub classified as acute myelomonocytic leukemia with eosinophilia, also known as M4Eo in the FAB classification scheme. This subtype of leukemia is usually associated with chromosome 16 inversion (p13:q22). Chromosome 16 inversion results in formation of the fusion oncogene CBFB-MYH11, which encodes the fusion protein CBF-beta-SMMHC. […] It has been hypothesized that the interference of CBF-beta and RUNX1 binding could have therapeutic implications for patients with CBF mediated leukemias. We developed a CBF-beta and RUNX1 binding assay in AlphaScreenTM format and optimized it for high throughput screening to search for inhibitors. The goal of this project is to screen MLPCN's compound collection (MLSMR) for identifying the inhibitors of the interaction between CBF-beta and RUNX1 proteins as research probes. If these probes work well in the animal models, the ultimate goal of this project is to development a new drug treatment for this disease. The present assay assesses compounds ability to slow cellular proliferation in a CBFb dependent cell line, ME-1.
NCGC Assay protocol: 2uL/well media was dispensed per well into 1536-well white solid-bottom plates using Multidrop Combi dispenser. Subsequently, 23 nL/well compound solutions or DMSO controls were dispensed to the assay plates via a pintool workstation. […] The plates were incubated at 37 °C with 5% CO2 and 95% humidity for 48 hours, and then ATP content was measured following the addition of 4uL/well of ATPlite reagent and a 20 min incubation on a ViewLux plate reader.
In general terms: Quantitative high-throughput screening tests each substance at several concentrations.
As for `CCN(CC)CCN1C(=O)CN=C(c2ccccn2)c2cc(Cl)ccc21`, the Potency is 109 µM (active).

Turning to `CN1C(=O)CN=C(c2ccc[nH]2)c2cc(Cl)ccc21` (tested in a mixture with another compound), the Potency is 27.4 µM (active).

In the case of `CCN(CC)CCN1C(=O)CN=C(c2ccc[nH]2)c2cc(Cl)ccc21`, the Potency is 137 µM (active).
